{
  "source": "the supplement of paper PMC10681739",
  "data": [
    {"molecular_target": "RUNX1 (UniProt Q01196)", "sequence (Q01196 whole entry)": "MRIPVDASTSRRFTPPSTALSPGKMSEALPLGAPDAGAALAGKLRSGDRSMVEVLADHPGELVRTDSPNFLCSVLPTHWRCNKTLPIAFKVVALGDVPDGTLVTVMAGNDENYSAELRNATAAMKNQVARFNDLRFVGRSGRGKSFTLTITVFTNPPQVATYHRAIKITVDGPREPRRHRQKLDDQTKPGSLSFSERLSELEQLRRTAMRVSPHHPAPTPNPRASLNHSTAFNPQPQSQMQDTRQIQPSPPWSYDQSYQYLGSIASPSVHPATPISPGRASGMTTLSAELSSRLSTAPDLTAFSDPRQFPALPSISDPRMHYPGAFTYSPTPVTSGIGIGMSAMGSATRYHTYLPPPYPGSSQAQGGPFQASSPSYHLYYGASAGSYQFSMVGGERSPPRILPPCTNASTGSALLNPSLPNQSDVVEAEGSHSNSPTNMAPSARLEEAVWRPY", "experiment": "RUNX1 binding intensity (PBM fluorescence) in presence of ETS1, normalised to RUNX1-only experiment (arbitrary fluorescence units); higher = stronger binding", "details": "RUNX1 concentration 2 nM; ETS1 concentration 25 nM", "description": "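Cooperative gcPBM on 36-bp genomic probes with neighbouring ETS1 and RUNX1 sites. Recombinant human RUNX1 (2 nM) was incubated alone or with ETS1 (25 nM) and detected with anti-RUNX1 antibody plus Alexa488 secondary. Values are medians over 4 replicate spots; the RUNX1+ETS1 data were normalised to the RUNX1-only data. The probes sit in constant array flanks that are not printed.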", "values": [
      {"sequence": "GTATCACTTCCTGTTTTCCTCTGTGGCTTACTGCTG", "RUNX1 binding intensity": 3210},
      {"sequence": "GATCCCCCTCCTCCATCCTGTGGCTTCGGGTTGCCG", "RUNX1 binding intensity": 1150},
      {"sequence": "GCTCTTCACTTCCTGTGGCTCCCGCAGCGGCCGCCG", "RUNX1 binding intensity": 2460},
      {"sequence": "GGGGAAAGGAAGAGGAAACCGCGAGTGCAAAGGCCC", "RUNX1 binding intensity": 2330},
      {"sequence": "TCATAAGGAAGTGGAGTGTAGTAACCACAGGCCCCG", "RUNX1 binding intensity": 1340},
      {"sequence": "CACGGAGCCACTTCCGGCGGCTGTGGGCGCAAAACC", "RUNX1 binding intensity": 3120},
      {"sequence": "CACGCCTGCGGAAGATGAAAACCACACGTCATGCAG", "RUNX1 binding intensity": 915},
      {"sequence": "TGCCGGGCCCCGGATGTCACCGCAGCCGCCATCTTA", "RUNX1 binding intensity": 1990},
      {"sequence": "AGGGTTGGGGAGGATGTTGTGGTTATTATTGACATA", "RUNX1 binding intensity": 2840},
      {"sequence": "AACAAAGAGAGAGGAAGTGGGTTGGGCGGGGGGGGT", "RUNX1 binding intensity": 1040},
      {"sequence": "TTAACTCCACGGAAGAATAAACCACCACCGCTCACC", "RUNX1 binding intensity": 908},
      {"sequence": "CTCAGCTCCGCGGAAGTTGCGGTAAGTGGAGCTTTG", "RUNX1 binding intensity": 5790},
      {"sequence": "GAGCTGCTCCGGAAGGGTGGTGTGTGGTCAACCTTG", "RUNX1 binding intensity": 1050},
      {"sequence": "CACCTCACAGCCCGGATACAAACCGCCTACCCGCCC", "RUNX1 binding intensity": 1230},
      {"sequence": "AACAAACCGGATGGGGTTGCCACCCGCAATCTTGTC", "RUNX1 binding intensity": 2140},
      {"sequence": "GCGGCTTTGTACGGAAACCCACACACATTGTTATTT", "RUNX1 binding intensity": 1020},
      {"sequence": "CCACTGCTTCCGCCTTCTCTGCTGGCTGCGGGGAGC", "RUNX1 binding intensity": 2210},
      {"sequence": "CCGCCCCCGGACGGTCACAGCACCCAAACCGCAGGC", "RUNX1 binding intensity": 3240},
      {"sequence": "CCAGCCCAGGAAACAAGGAACCCCAAAGCCACAGGA", "RUNX1 binding intensity": 979},
      {"sequence": "GCGCAAAGCCGGAAGGAGGGGTTTGCGGCTGGGGAG", "RUNX1 binding intensity": 1360},
      {"sequence": "CACCCATAGCACCCCGGAAACCACCTCCACCACCTG", "RUNX1 binding intensity": 2020},
      {"sequence": "CTGAGCAAAAGGAGGAAGCTGTGGTCTGTGTACCCA", "RUNX1 binding intensity": 945},
      {"sequence": "GGGGAAGAGGGGAGGATGTCTGAGGTTTTAATTGTA", "RUNX1 binding intensity": 793},
      {"sequence": "TGCTTCCCTTCCGTTCCGACAGCGAAAACCGCTGCC", "RUNX1 binding intensity": 2030},
      {"sequence": "GCAGAACCAGAAACAGGATGTGGGTTCCCCTTTAAG", "RUNX1 binding intensity": 4550},
      {"sequence": "ATGTCCCCAGGAGGATGTGGTGTGTCCACAGGAGGA", "RUNX1 binding intensity": 875},
      {"sequence": "CGTACGCGCACTTCCGGTCTTTGTGGCTTGCAGCTC", "RUNX1 binding intensity": 2610},
      {"sequence": "GCGCCCCGCTTCCGGGGCCGCCCTAAACCGCGGCCG", "RUNX1 binding intensity": 3790},
      {"sequence": "GCCGCGCGGAAGCCTCCGCCCTGTGGTTTTGGAGCC", "RUNX1 binding intensity": 1530},
      {"sequence": "CTTAGTGTTTGAGGATGTGGGTTTTACAATCAGATC", "RUNX1 binding intensity": 1310},
      {"sequence": "CCTCTGAGGCAGGAAGCTGCGGTGAAGTCTGAAGTT", "RUNX1 binding intensity": 2070},
      {"sequence": "ACTAGAAGCGGAAGTAGTTGTGGGCGCCTTTGCAAC", "RUNX1 binding intensity": 1410},
      {"sequence": "CCCTGGACGGGAAGCGGCGGCCAGATCCGCAAGCCC", "RUNX1 binding intensity": 940},
      {"sequence": "TTTCAAAACCCGGAAATGACCGCCAGGCTGGCATCA", "RUNX1 binding intensity": 1380},
      {"sequence": "GTTGTGCTCTTTCCTGCTTCCCGCAGTTTTTTAGTT", "RUNX1 binding intensity": 1890},
      {"sequence": "AGGAGCCGGAAGTCCCGCCCACGCACCCCCCGCAGG", "RUNX1 binding intensity": 1770},
      {"sequence": "ACCACACTTCCCAGGAGTCTCTGCGGCCGCGCGGAG", "RUNX1 binding intensity": 801},
      {"sequence": "GGTGGCCGCCGGAAGTGTGACCGCGGGAGGGGAGTG", "RUNX1 binding intensity": 2690},
      {"sequence": "TCTAGTAAAAGAGGAAGTTCTTAACCACATTTCCAT", "RUNX1 binding intensity": 1620},
      {"sequence": "AGGCCGCCTACAGGATGTTGGAAACCACAGGGCCCG", "RUNX1 binding intensity": 2660}
    ]}
  ]
}
